Screens as filed in PubChem BioAssay.
A selection: hits, their analogues and other compounds. The true share with any hit is near 6.9%.
SKKanGAS inh – blocks kanamycin growth of S. pyogenes SKKanGAS strain | BacTiter-Glo, 6 h | AID 1662 | inhibition, % at 7.5 µM | 1.3% of 300,000 active;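 active = mean replicate score, as percent of positive control median, at least 50; inconclusive = mean below 50 but one replicate at or above 50; inactive = mean and every replicate below 50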;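 note: strain carries kanamycin resistance gene driven by streptokinase promoter and grows in 40 µg/ml kanamycin; loss of luminescence reflects streptokinase promoter inhibition or plain growth inhibition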
Beta cell apopt – beta cell apoptosis inhibition. INS-1E cytokine-induced death, ATP luminescence, 48 h; percent of positive-control rescue, neutral wells zero. protection from apoptosis, % (test concentration not listed). 0.8% of 300,000 active;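 active = Every replicate reaches about 75%, or at least half do and their mean reaches it too, limit read from the data; inconclusive = At least half of replicates reach the limit but their mean does not; inactive = Under half of replicates reach the limit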;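 note: higher means more ATP so stronger rescue from cytokine killing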
Mdm2 MdmX PPI – inhibitors of human Mdm2/MdmX interaction; O15151+Q00987; SaOS-2 split-luciferase Mdm2/MdmX complementation, luminescence; inhibition, % at 8 µM; 3% of 330,000 active;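 active = inhibition of at least 50% at 8 µM in the primary screen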
Target sequence (O15151 whole entry, looked up): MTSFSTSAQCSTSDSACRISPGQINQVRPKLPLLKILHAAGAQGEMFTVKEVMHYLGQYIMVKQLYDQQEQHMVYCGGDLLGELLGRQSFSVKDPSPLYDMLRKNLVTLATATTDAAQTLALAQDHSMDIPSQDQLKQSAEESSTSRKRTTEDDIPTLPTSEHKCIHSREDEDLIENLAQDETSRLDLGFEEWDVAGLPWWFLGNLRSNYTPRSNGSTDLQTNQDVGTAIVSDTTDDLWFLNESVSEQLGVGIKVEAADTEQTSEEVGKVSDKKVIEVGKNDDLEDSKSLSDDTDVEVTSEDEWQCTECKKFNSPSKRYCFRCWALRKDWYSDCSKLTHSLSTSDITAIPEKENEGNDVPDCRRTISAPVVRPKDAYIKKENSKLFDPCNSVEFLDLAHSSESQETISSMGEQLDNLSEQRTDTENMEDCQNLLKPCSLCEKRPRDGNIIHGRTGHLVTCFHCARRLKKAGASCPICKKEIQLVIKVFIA
Target sequence (Q00987 whole entry, looked up): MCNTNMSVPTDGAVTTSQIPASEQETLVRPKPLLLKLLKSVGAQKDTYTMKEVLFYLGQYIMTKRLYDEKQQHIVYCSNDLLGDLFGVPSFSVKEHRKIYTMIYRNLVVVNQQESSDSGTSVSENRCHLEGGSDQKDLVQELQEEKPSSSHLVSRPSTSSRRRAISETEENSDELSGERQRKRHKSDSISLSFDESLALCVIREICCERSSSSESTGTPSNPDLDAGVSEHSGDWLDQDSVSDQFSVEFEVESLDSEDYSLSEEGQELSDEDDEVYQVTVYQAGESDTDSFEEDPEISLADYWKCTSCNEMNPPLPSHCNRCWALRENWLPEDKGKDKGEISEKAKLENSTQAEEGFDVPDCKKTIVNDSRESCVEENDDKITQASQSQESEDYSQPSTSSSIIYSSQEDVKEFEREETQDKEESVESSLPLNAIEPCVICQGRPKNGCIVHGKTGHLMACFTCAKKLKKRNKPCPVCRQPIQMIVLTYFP
MPTP block – inhibitors of mitochondrial permeability transition pore. isolated mouse mitochondria, Ca2+ swelling absorbance, 30 min. inhibition, % at 10 µM. 1.4% of 360,000 active. AID 602449;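 active = inhibition of 50% or more, scaled per plate between neutral and stimulator controls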
NR3A LBD binder – modulators (binders) of human NR3A ligand-binding domain; 2.5% of 340,000 active; NR3A LBD differential scanning fluorimetry, Tm shift; 0% = protein alone, 100% = glycine-bound protein; Tm shift relative to glycine control, % at 25 µM;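 active = melting temperature shift of at least 10% of the positive control shift, at one fixed dose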
CSC inhib – blocks cancer stem cells | cancer stem cell-like cells viability, luminescence | inhibition, % at 7.5 µM | 1.1% of 300,000 active; in the data active = inhibition above about 75%; inconclusive = no clear call, values can overlap the other calls; tested in HMLE shEcad cells
Large screens that a line does not name were inactive.

COc1cccc(C(=O)NCC(=O)OCC(=O)NC2CCCCC2)c1	none (no result: SKKanGAS inh)
CCCN1CCCc2cc(CN)ccc21	Beta cell apopt 98
O=C(NC(c1ccccc1)c1c(O)ccc2ccccc12)c1ccccc1Cl (configuration not stated)	NR3A LBD binder 11 (no result: SKKanGAS inh)
N#CCC(=N)N1CCN(c2cccc(Cl)c2)CC1	NR3A LBD binder 12 (no result: CSC inhib)
CCOc1cccc(-c2nnc3sc(C4CCCCC4)nn23)c1	none
O=C(O)c1ccc(N/N=C/c2ccc(-c3cc(Cl)ccc3Cl)o2)cc1	SKKanGAS inh 76
C[C@H](N)c1nnc(SCc2c(Cl)cccc2Cl)o1	none
CC1CCCC/C1=N\Nc1ccc(S(N)(=O)=O)cc1[N+](=O)[O-] (configuration not stated)	none
CCOC(=O)N1CCN(S(=O)(=O)c2ccc(C(=O)NNc3nc4ccc(Cl)cc4s3)cc2)CC1	Beta cell apopt 82, CSC inhib 104
COc1ccc(S(=O)(=O)Nc2cc(C)ccc2OC)cc1C	NR3A LBD binder 12
Clc1ccc(/C=N/NC(=Nc2ccccc2)c2ccccn2)c(Cl)c1	SKKanGAS inh 51.8
C=C(C)CNC(=S)NNC(=O)CCn1c2cc(Cl)ccc2c2ccc(Cl)cc21	NR3A LBD binder 16
CNC(=S)NCC(O)c1ccc([N+](=O)[O-])cc1 (configuration not stated)	none
O=C(COC(=O)CCSc1ccc(Cl)cc1)NCCc1ccccc1	NR3A LBD binder 16
Cc1cc(NC(=O)c2ccccc2)nc2c1c(=O)oc1ccccc12	none
C(/CCc1ccccc1)=N\Nc1nc2ccccc2[nH]1	Beta cell apopt 88
CN1CCC(CNC(=O)Nc2csc3ccccc23)CC1	none
CCn1cc(C(=O)NCCC(=O)OC)c(=O)c2cc3c(cc21)OCO3	none
Cn1cccc1-c1nc2ccc(NC(=O)c3ccco3)cc2[nH]1	none
COc1ccc(NC(=O)Nc2ccc3c(c2)N(C)C(=O)CS3)cc1OC	none
COc1ccc(CN(C)S(=O)(=O)c2nnc(NC(=O)c3cccc(F)c3)s2)cc1OC	SKKanGAS inh 60
O=C(N/N=C/C=C\c1ccco1)c1ccccn1	none
Oc1ccc(-c2csc(-c3c[nH]c4ccccc34)n2)c(O)c1	NR3A LBD binder 34, CSC inhib 90 (no result: Beta cell apopt)
O=C(OCC(=O)N1CCCC1)c1cnc(Cl)c(Cl)c1	none (no result: SKKanGAS inh)
O=C(O)c1cc(N/N=C/c2ccc(-c3ccc(F)cc3)o2)ccc1Cl	none
Cc1[nH]c(-c2ccc(F)cc2)cc1C(=O)N1CCN(c2cccc(Cl)c2)CC1	SKKanGAS inh 67
CC(C#N)(NC(=O)CN1CCN(S(=O)(=O)c2ccc(Br)cc2Cl)CC1)C1CC1 (configuration not stated)	NR3A LBD binder 10 (no result: SKKanGAS inh, CSC inhib)
C=CCn1c(SCC(=O)Nc2ccc(O)cc2)nc2sc(CC)cc2c1=O	NR3A LBD binder 33
CCCCN(C(=O)Cc1ccc2c(c1)OCCO2)c1c(N)n(CC(C)C)c(=O)[nH]c1=O	none (no result: SKKanGAS inh, Beta cell apopt, CSC inhib)
N=c1ccn(Cc2ccccc2Cl)cc1	none (no result: Beta cell apopt)
CSCCC(C)N1CCC(Oc2ccc(C(=O)N3CCCC3)cc2)CC1 (configuration not stated)	none
Cc1ccc(C(=O)/C=C/Nc2cccc(O)c2)cc1	NR3A LBD binder 10
CCc1nnc(NC(=O)c2sc3nc4cc(C)ccc4cc3c2N)s1	SKKanGAS inh 92.8, NR3A LBD binder 20.0
COc1ccc(NS(=O)(=O)c2cc(NS(=O)(=O)c3cccs3)ccc2C)cc1	none (no result: SKKanGAS inh, Beta cell apopt, CSC inhib)
CC(=O)c1ccc(OCc2cc(C(=O)N3CC[C@@H]4CCCC[C@H]4C3)no2)cc1	none
CC(C)(C)c1ccc(-n2ncc3c2CCCC3NC(=O)C2(C(N)=O)CC2)cc1 (configuration not stated)	Beta cell apopt 78
CCOC(=O)C1(C)CCN1C(=O)c1ccc(OC)c(F)c1 (configuration not stated)	none (no result: SKKanGAS inh, Beta cell apopt, Mdm2 MdmX PPI, NR3A LBD binder, CSC inhib)
OC(c1ccc(OCc2ccccc2)cc1)c1nnc(-c2ccccc2)o1 (configuration not stated)	SKKanGAS inh 57
COc1ccc(NC(=O)CCNS(=O)(=O)c2cccc3nonc23)cc1Cl	NR3A LBD binder 18 (no result: CSC inhib)
COc1ccc(-c2oc(=O)c3cc(OC)c(OC)cc3c2-c2ccc3c(c2)OCO3)cc1	none (no result: SKKanGAS inh)
O=C(c1ccco1)N1CCN(Cc2nnc(-c3ccccc3)o2)CC1	NR3A LBD binder 12
O=C(c1ccc(F)cc1F)N1CCCc2ccccc21	none (no result: Mdm2 MdmX PPI)
O=C(Cn1nnc(-c2ccccc2)n1)Nc1cccc(S(=O)(=O)N2CCOCC2)c1	none
CC1(C)CCC[C@]2(C)[C@H]3Cc4cc(O)ccc4O[C@]3(C)CC[C@@H]12	CSC inhib 130 (no result: SKKanGAS inh)
CC1(C)COC(c2cccn2Cc2ccc(F)cc2Cl)=N1	none
CC(C)(C)NC(=O)C1(N2C(=O)c3ccccc3C2=O)CCCC1	none (no result: SKKanGAS inh, Beta cell apopt, Mdm2 MdmX PPI, CSC inhib)
O=C(Cc1cccc(NC(=O)C2CCN(S(=O)(=O)c3cccc([N+](=O)[O-])c3)CC2)c1)Nc1cccc(C(=O)N2CCCCC2)c1	NR3A LBD binder 11 (no result: SKKanGAS inh, Beta cell apopt, Mdm2 MdmX PPI, CSC inhib)
CCNC(=O)NC(=O)CSc1ccc(S(=O)(=O)N2CCOCC2)cn1	none (no result: SKKanGAS inh)
COC(=O)C(C)(C)ONC(=O)Nc1ccc(Br)cc1	none
C/C(=N\Nc1cc(N2CCCCC2)nc(C)n1)c1ccc(Br)cc1	SKKanGAS inh 82, CSC inhib 105
Cc1ccc2nc(-c3ccc(NC(=O)CN(c4ccccc4C)S(C)(=O)=O)cc3)sc2c1	NR3A LBD binder 15.0
Cc1cccc(Nc2nc(Cl)ncc2F)c1C	none
O=C(/C=C/c1ccccc1)Nc1ccc2c(c1)C(=O)NC2=O	NR3A LBD binder 14
OCC1(Cc2ccc(F)cc2F)CCCN(CCCc2ccccc2)C1 (configuration not stated)	none (no result: Beta cell apopt)
Cc1[nH]c2ccccc2c1/C=N/Nc1ccc([N+](=O)[O-])cc1S(=O)(=O)Nc1ccc(Cl)cc1	SKKanGAS inh 102 (no result: Beta cell apopt)
N/C(=N\OC(=O)Cc1ccccc1)c1cccnc1	none
CC(=O)C1C(=O)C=C(c2cccs2)CC1c1ccccc1 (configuration not stated)	none
C[C@H]1CN([C@@H](C)CO)C(=O)c2cccc(NC(=O)Nc3ccc(C(F)(F)F)cc3)c2O[C@@H]1CN(C)S(=O)(=O)c1ccccc1	NR3A LBD binder 13 (no result: SKKanGAS inh, Beta cell apopt, CSC inhib)
